Screening results from PubChem BioAssay.
Rows were chosen to be rich in hits. Some 17% of all compounds tested hit in one or more screens of this group.
TDP1 cell noCPT – qHTS for Inhibitors of human tyrosyl-DNA phosphodiesterase 1 (TDP1): qHTS in cells in absence of CPT | AID 686978, 2013 | Potency, µM (highest dose often 46.2 µM), inactives show at the highest dose activity change, negative = growth inhibition, most hits filed as inhibitors | actives 15% (n = 420,000) | DT40 Tdp1-/- hTDP1 cells, no CPT, ATP luminescence, 48 h; note: % is set by controls: 0 for no effect and ±100 for the full control effect; nearly all actives have a fitted effect of over 55% in size
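Luminescent ATP content (CellTiter-Glo) served as the growth readout. Knockout chicken DT40 cells expressing human TDP1 were exposed to compounds without camptothecin for a minimum 48 hr at 37 °C.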
ClpP mod – qHTS Assay for Activators of ClpP | ATP-dependent Clp protease proteolytic subunit (Bacillus subtilis (strain 168)), P80244 | purified B. subtilis ClpP, FRET peptide cleavage, 20 min | Potency, µM (titrated, usually from 57.5 µM), for inactives: top-dose activity change, negative = active | actives 1.9% (n = 340,000); active = well fitted falling curve with a large enough effect; inconclusive = small, poorly fitted or top-dose-only effect; inactive = no such curve, though single readings can be large or run the other way; note: the source files actives as falling curves though it sought activators and does not explain the sign; nearly all actives have a fitted effect of over 65% in size
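ClpP 10 microg/mL final, pH 8 Tris/KCl buffer with BSA, glycerol, Tween-20; compound pinned in; FRET-FV substrate; RT 20 min; Ex320/Em430; ΔFRET vs ADEP 5.8 microM, DMSO, no enzyme.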
TDP1 cell CPT – qHTS for Inhibitors of human tyrosyl-DNA phosphodiesterase 1 (TDP1): qHTS in cells in presence of CPT; chicken DT40 Tdp1-/-;hTDP1 cells + 20 nM CPT, ATP luminescence, 48 h; Potency, µM (series often up to 46.2 µM), for inactives: at the highest dose activity change, negative = growth inhibition, most hits filed as inhibitors; actives 12% (n = 420,000); note: % is set by controls: 0 for no effect and ±100 for the full control effect; nearly all actives have a fitted effect of over 55% in size
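Cell growth measured by CellTiter-Glo luminescence after a minimum 48 h, 37 C compound exposure with 20 nM CPT in Tdp1-knockout DT40 cells stably expressing hTDP1, seeded 400/well; qHTS titration format.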
TDP1 inh – qHTS Assay for Inhibitors of Tyrosyl-DNA Phosphodiesterase (TDP1). actives 0.28% (n = 350,000). Potency, µM (series often up to 130 µM), for the others: at the top dose activity change, negative = inhibition, actives largely listed as inhibitors. AID 485290, 2010. Tyrosyl-DNA phosphodiesterase 1 (Homo sapiens), Q9NUW8. recombinant TDP1, AlphaScreen DNA substrate cleavage; note: % is set by controls: 0 for no effect and ±100 for the full control effect; nearly all actives have a fitted effect of over 40% in size
Target sequence (Q9NUW8 whole entry, looked up): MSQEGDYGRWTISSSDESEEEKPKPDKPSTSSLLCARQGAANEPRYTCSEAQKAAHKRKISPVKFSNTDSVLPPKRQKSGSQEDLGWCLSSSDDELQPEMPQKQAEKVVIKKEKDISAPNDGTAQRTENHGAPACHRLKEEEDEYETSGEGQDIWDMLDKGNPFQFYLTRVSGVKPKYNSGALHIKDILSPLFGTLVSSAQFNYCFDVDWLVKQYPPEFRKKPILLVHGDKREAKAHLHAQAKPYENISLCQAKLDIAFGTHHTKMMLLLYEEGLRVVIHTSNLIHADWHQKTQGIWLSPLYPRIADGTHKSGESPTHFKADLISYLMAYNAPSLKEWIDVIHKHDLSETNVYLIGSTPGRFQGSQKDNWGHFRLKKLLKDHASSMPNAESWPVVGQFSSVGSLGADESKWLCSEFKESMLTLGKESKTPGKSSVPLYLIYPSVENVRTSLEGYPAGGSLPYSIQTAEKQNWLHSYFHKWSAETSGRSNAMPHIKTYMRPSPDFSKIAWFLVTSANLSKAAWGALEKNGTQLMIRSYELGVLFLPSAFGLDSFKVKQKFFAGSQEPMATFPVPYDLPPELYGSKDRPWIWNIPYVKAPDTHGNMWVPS
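Recombinant E. coli-expressed Tdp1 (1 nM) preincubated with compound 15 min at RT, then 5'-biotin/3'-phosphotyrosine-FITC DNA substrate (15 nM) added for 5 min. AlphaScreen beads (10 ug/ml) added, 10 min RT; tyrosine-FITC cleavage read as signal loss.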
* = called active by the depositor; ! = not confirmed by another sample; [ ] = dose if it differs, or a comment. Unless noted, calls come from the whole dose curve; as a rule, active = well fitted curve in the direction sought with a large enough effect; inconclusive = small, poorly fitted or top-dose-only effect, or another doubt; inactive = no such curve, though single readings can be large; an effect the other way counts as inactive or inconclusive. Potency is the fitted concentration of half-maximal effect.

How did CN(C)C(=O)NC(NC(=S)Nc1ccccc1)C(Cl)(Cl)Cl (stereo not drawn) do in these assays?
TDP1 cell noCPT: -29%; ClpP mod: 1%; TDP1 cell CPT: inconclusive; TDP1 inh: -6%

What do the screens show for `Cc1ccc(C(=O)Nc2ccc(C(=O)OCc3cc(=O)n4c5c(sc4n3)CCCC5)cc2)cc1`?
TDP1 cell noCPT: -29%; ClpP mod: -3%; TDP1 cell CPT: inconclusive; TDP1 inh: 4%

Results for c1ccc(-c2nc(NC3CCCC3)c3ccccc3n2)cc1 ?
TDP1 cell noCPT: -26%; ClpP mod: 1%; TDP1 cell CPT: inconclusive

What do the screens show for `COc1ccccc1/C=C/c1nc(C#N)c(N2CCCCCC2)o1`?
TDP1 cell noCPT: -27%; ClpP mod: 4%; TDP1 cell CPT: inconclusive; TDP1 inh: 2%

What do the screens show for `Cc1cccc(C)c1NC(=O)CN(C)S(=O)(=O)c1ccc2[nH]c3c(c2c1)CCCC3`?
TDP1 cell noCPT: 21µM*; ClpP mod: -10%; TDP1 cell CPT: inconclusive; TDP1 inh: 2%

How did NC(Cc1c[nH]c2ccccc12)C(=O)O (stereo not drawn) do in these assays?
TDP1 cell noCPT: inconclusive; TDP1 cell CPT: -71%; TDP1 inh: 4%

What do the screens show for `COc1cccc(CNC(=O)CN2C(=O)CSc3ccc(S(=O)(=O)N4CCCC4)cc32)c1`?
TDP1 cell noCPT: inconclusive; ClpP mod: 1%; TDP1 cell CPT: 0%; TDP1 inh: 5%

Results for Cc1ccc2oc(=O)c3cc(C(=O)Nc4ccccc4C(N)=O)sc3c2c1 ?
TDP1 cell noCPT: 2%; ClpP mod: -3%; TDP1 cell CPT: 8%; TDP1 inh: 1%

How did CC(=O)N1c2ccc(S(=O)(=O)NCC3CCC(C(=O)Nc4ccccc4C)CC3)cc2CC1C (stereo not drawn) do in these assays?
TDP1 cell noCPT: 21µM*; ClpP mod: -1%; TDP1 cell CPT: 26µM*; TDP1 inh: 5%

How did CCC1Oc2ccc(C)cc2N(CC(=O)N2CCOCC2)C1=O (stereo not drawn) do in these assays?
TDP1 cell noCPT: -8%; TDP1 cell CPT: 4%; TDP1 inh: 0%

How did Cc1cc(C)c(NC(=O)c2oc3c(c2C)-c2[nH]ncc2CC3)c(C)c1 do in these assays?
TDP1 cell noCPT: 21µM*; ClpP mod: -23%; TDP1 cell CPT: 16µM*; TDP1 inh: 3%

Results for O=C(O)CNc1ccccc1C(=O)O ?
TDP1 cell noCPT: -2%; ClpP mod: 3%; TDP1 cell CPT: 3%

Results for CC(C)(C)c1ccc(/C=C2\SC(=O)N(CCNC(=O)c3cccc(S(=O)(=O)N4CCOCC4)c3)C2=O)cc1 ?
TDP1 cell noCPT: 23µM*; ClpP mod: 2%; TDP1 cell CPT: 8.2µM*; TDP1 inh: 3%

How did COc1ccc(/C(C)=N/Nc2ncc(Cl)cc2Cl)c(O)c1 do in these assays?
TDP1 cell noCPT: 0.0082µM*; ClpP mod: 1%; TDP1 cell CPT: inconclusive; TDP1 inh: 4%

How did Nc1c(C(=O)NCC2CCCO2)sc2nc3c(c(-c4ccco4)c12)CC/C3=C\c1ccco1 (stereo not drawn) do in these assays?
TDP1 cell noCPT: 26µM*; ClpP mod: 1%; TDP1 cell CPT: inconclusive; TDP1 inh: inconclusive

What do the screens show for `COc1ccc2c(c1OC)C(=O)OC2C1c2c(cc3c(c2OC)OCO3)CCN1C` (stereo not drawn)?
TDP1 cell noCPT: 18µM*!; ClpP mod: -7%; TDP1 cell CPT: inconclusive; TDP1 inh: 5%

Results for CCn1c(CNC(=O)COc2ccc(C(C)C)cc2)nnc1SCC(=O)Nc1ccccc1C(C)C ?
TDP1 cell noCPT: 16µM*; ClpP mod: -1%; TDP1 cell CPT: 16µM*; TDP1 inh: 2%

How did CN(c1ccccc1)S(=O)(=O)c1ccc(C(=O)NCC(c2ccco2)N2CCCCC2)cc1 (stereo not drawn) do in these assays?
TDP1 cell noCPT: 15µM*; ClpP mod: -1%; TDP1 cell CPT: inconclusive; TDP1 inh: -1%

Results for CCOC(=O)c1c(C)oc2ncnc(N3CCN(c4ccc(C)cc4C)CC3)c12 ?
TDP1 cell noCPT: 23µM*; ClpP mod: -4%; TDP1 cell CPT: 21µM*; TDP1 inh: 1%
